Screening data deposited in PubChem by several laboratories.
The list is not random: actives were taken first. Their share in the collection is about 4%.
FBA Mtb inh = inhibitors of M. tuberculosis fructose-bisphosphate aldolase. P9WQA3. AID 588726. inhibition, % at 1 µM. purified M. tuberculosis FBA, fluorescence read-out. 360,000 tested, 2.3% active;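 also: 0% = vehicle and 100% = reference inhibitor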
Mtb UGM inh = Mtb UDP-galactopyranose mutase inhibition; 320,000 tested, 0.06% active; AID 504406; purified UGM, fluorescence polarization probe displacement; inhibition, % at 10 µM; in the data active = inhibition above about 10%, passing the limit was not always enough; inconclusive = no clear call, values can overlap the other calls
Mtb bLac sens = beta-lactam sensitization of Mtb H37Rv; M. tuberculosis H37Rv growth with meropenem, percent inhibition; inhibition, % at 25 µM; 330,000 tested, 0.27% active; AID 434955; call rule not given here;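 also: growth measured after seven days incubation then overnight dye step; 0% = bacteria only wells and 100% = bacteria with antibiotic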
GDH-TPI counter-1 = GDH-TPI coupled enzyme inhibition counter-screen; GDH-TPI coupled enzyme counterscreen, NADH absorbance; inhibition, % at 4.8 µM; 360,000 tested, 1.2% active; in the data active = inhibition above about 30%;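 also: 0% = DMSO wells and 100% = wells lacking the enzyme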
RecA intein inh = Mtb RecA intein splicing inhibition. inhibition, % (concentration not given with the values). AID 2221. P9WHJ3. 290,000 tested, 0.75% active. cell-free RecA intein splicing, fluorescence; in the data active = inhibition above about 30%; inconclusive = no clear call, values can overlap the other calls;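 also: 0% = vehicle wells and 100% = reference inhibitor control wells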
Target sequence (P9WHJ3 whole entry, looked up): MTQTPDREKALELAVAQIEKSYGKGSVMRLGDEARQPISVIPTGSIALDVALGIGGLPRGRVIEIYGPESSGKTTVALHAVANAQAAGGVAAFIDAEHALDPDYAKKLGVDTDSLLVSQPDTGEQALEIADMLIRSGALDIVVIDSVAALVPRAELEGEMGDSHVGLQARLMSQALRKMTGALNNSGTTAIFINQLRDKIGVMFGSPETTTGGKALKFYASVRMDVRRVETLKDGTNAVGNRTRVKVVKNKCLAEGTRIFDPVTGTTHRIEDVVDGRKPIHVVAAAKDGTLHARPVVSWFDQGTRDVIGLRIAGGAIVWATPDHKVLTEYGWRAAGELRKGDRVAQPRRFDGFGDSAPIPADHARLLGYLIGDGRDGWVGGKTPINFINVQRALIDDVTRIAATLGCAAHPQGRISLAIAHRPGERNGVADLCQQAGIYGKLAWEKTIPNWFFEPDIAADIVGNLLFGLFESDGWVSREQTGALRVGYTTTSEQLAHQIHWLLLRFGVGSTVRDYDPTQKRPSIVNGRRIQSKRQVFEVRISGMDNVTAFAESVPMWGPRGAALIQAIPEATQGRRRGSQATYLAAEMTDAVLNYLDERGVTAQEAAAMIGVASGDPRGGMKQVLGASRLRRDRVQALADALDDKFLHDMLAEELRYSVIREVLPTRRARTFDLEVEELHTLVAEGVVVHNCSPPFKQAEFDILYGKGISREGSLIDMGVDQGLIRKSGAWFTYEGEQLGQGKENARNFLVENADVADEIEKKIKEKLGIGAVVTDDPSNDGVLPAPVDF
Rv3671c protease = Rv3671c (M. tuberculosis) protease inhibition | P9WHR9 | inhibition, % at 5.96 µM | 320,000 tested, 0.048% active; in the data active = inhibition above about 38%;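 also: extracellular domain of Rv3671c used as enzyme; 0% = enzyme with DMSO and 100% = no enzyme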
Mtb FBA confirm = confirmation of M. tuberculosis fructose-bisphosphate aldolase inhibitors. 5,600 tested, 78% active. purified M. tuberculosis FBA, fluorescence read-out. shares compounds with FBA Mtb inh. inhibition, % at 1 µM;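 also: 0% = vehicle wells and 100% = reference inhibitor wells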
GDH-TPI counter-2 = inhibits GDH-TPI coupling enzymes, flagging Mtb FBA hits | shares compounds with FBA Mtb inh | GDH-TPI coupled enzyme counterscreen, fluorescence | inhibition, % at 1 µM | 5,600 tested, 81% active | AID 652141; in the data active = inhibition above about 10%
Active calls of the source: *. Rule as the data show it, unless noted: active = inhibition above about 27%; inactive = the rest.

COc1ccc(NC(=O)C2Cc3c(-c4ccc5c(c4)OCO5)ccnc3O2)cc1OC (configuration not stated) was read as FBA Mtb inh 48*, GDH-TPI counter-1 6, Mtb FBA confirm 27* and GDH-TPI counter-2 19*.
Screening COc1ccc2oc(C(=O)OCC(=O)NC3CCCC3)c(C)c2c1 returned FBA Mtb inh 38*, Mtb UGM inh -1, Mtb bLac sens inconclusive, GDH-TPI counter-1 8, RecA intein inh 1, Rv3671c protease -5, Mtb FBA confirm 132* and GDH-TPI counter-2 113*.
COc1ccc(OC)c(N(CC(=O)N2CCc3ccccc3C2)S(C)(=O)=O)c1 was read as FBA Mtb inh 2, Mtb UGM inh 0, Mtb bLac sens 2, GDH-TPI counter-1 8, RecA intein inh 0 and Rv3671c protease 3.
CCCCC1OC23CCCCC2C(C#N)(C#N)C1(C#N)C(=N)O3 (configuration not stated) was read as FBA Mtb inh 45*, Mtb UGM inh 6, Mtb bLac sens 3, GDH-TPI counter-1 -15, RecA intein inh -139, Rv3671c protease 4, Mtb FBA confirm 64* and GDH-TPI counter-2 51*.
For Cn1c2ccccc2c(=O)c2ccc(Cl)cc21 the results were FBA Mtb inh 106*, GDH-TPI counter-1 6, Mtb FBA confirm 64* and GDH-TPI counter-2 44*.
`Cc1ccc(S(=O)(=O)NCCC(=O)NC2CCCCC2)cc1` gave FBA Mtb inh 5, Mtb UGM inh 3, Mtb bLac sens -3, GDH-TPI counter-1 11 and Rv3671c protease 3.
Screening CCN(CC)CCC(=O)N1c2ccccc2Sc2ccc(NC(=O)OC)cc21 returned FBA Mtb inh 2, Mtb UGM inh -1, Mtb bLac sens 1, GDH-TPI counter-1 10 and RecA intein inh 1.
`O=c1[nH]c2cc3c(cc2cc1C(c1nnnn1Cc1ccccc1)N1CCN2CCCC2C1)OCCO3` (configuration not stated) gave FBA Mtb inh 35*, Mtb bLac sens -6, GDH-TPI counter-1 23, RecA intein inh -3, Rv3671c protease 5, Mtb FBA confirm active and GDH-TPI counter-2 134*.
For Cc1nc(NCCCO)c(C#N)c2c1COC(C)(C)C2 the results were FBA Mtb inh 74*, Mtb UGM inh 1, Mtb bLac sens 10, GDH-TPI counter-1 5, RecA intein inh -1, Rv3671c protease -4, Mtb FBA confirm 113* and GDH-TPI counter-2 86*.
For Cc1cccc(/C=C(\C(=O)C(=O)O)c2ccc3ccccc3n2)c1 the results were FBA Mtb inh 11, Mtb UGM inh -1, Mtb bLac sens -4, GDH-TPI counter-1 1, RecA intein inh -3 and Rv3671c protease 7.
For O=C(Nc1ccccc1)Nc1ccc2ccccc2n1 the results were FBA Mtb inh 2, Mtb UGM inh 0, Mtb bLac sens 2, GDH-TPI counter-1 14, RecA intein inh -9 and Rv3671c protease -1.
COc1ccc2[nH]c(-c3ccccc3)cc2c1 was read as FBA Mtb inh 100*, Mtb UGM inh 0, Mtb bLac sens 6, GDH-TPI counter-1 8, RecA intein inh 1, Rv3671c protease -6, Mtb FBA confirm 91* and GDH-TPI counter-2 71*.
For CCN(CC)S(=O)(=O)c1ccc(-c2cn3ccccc3n2)cc1 the results were FBA Mtb inh 86*, GDH-TPI counter-1 5, Mtb FBA confirm 158* and GDH-TPI counter-2 113*.
For Cc1cc(C)c2c(N)c(C(=O)Nc3ncc(C)s3)sc2n1 the results were FBA Mtb inh 43*, Mtb UGM inh 1, Mtb bLac sens 3, GDH-TPI counter-1 20, Rv3671c protease 2, Mtb FBA confirm 121* and GDH-TPI counter-2 119*.
For CCOc1ccc(C(=O)NC(=S)NCc2cccnc2)cc1 the results were FBA Mtb inh 1, Mtb UGM inh -1, Mtb bLac sens 3, GDH-TPI counter-1 -3, RecA intein inh -1 and Rv3671c protease -21.
COc1ccc(C(=O)C2CCCN(C(=O)Cc3c(C)noc3C)C2)cc1OC (configuration not stated) was read as FBA Mtb inh -2, Mtb UGM inh 4, Mtb bLac sens -4, GDH-TPI counter-1 -14, RecA intein inh -1 and Rv3671c protease -1.
Screening Oc1ccc(-c2nc3ccccn3c2NCc2ccco2)cc1 returned FBA Mtb inh 52*, Mtb UGM inh 3, Mtb bLac sens 18, GDH-TPI counter-1 12, RecA intein inh -19, Rv3671c protease 12, Mtb FBA confirm 70* and GDH-TPI counter-2 55*.
`COC(=O)C1=CN(c2cccc(Cl)c2)C=C(C(=O)OC)C1c1cccc(OC)c1` gave FBA Mtb inh 54*, Mtb UGM inh -2, Mtb bLac sens 4, GDH-TPI counter-1 0, RecA intein inh -4, Mtb FBA confirm 111* and GDH-TPI counter-2 94*.
Screening Oc1ccc(C2=NN(c3ccccc3)C(c3ccc(F)cc3)C2)cc1 (configuration not stated) returned FBA Mtb inh 101*, Mtb UGM inh 2, Mtb bLac sens 12, GDH-TPI counter-1 -7, RecA intein inh 19, Rv3671c protease 0, Mtb FBA confirm 165* and GDH-TPI counter-2 148*.
C=CCn1c(SCC(=O)Nc2ccc(-c3nc4ccc(C)cc4s3)cc2)nnc1-c1ccccc1 was read as FBA Mtb inh 41*, Mtb UGM inh -3, Mtb bLac sens -2, GDH-TPI counter-1 11, RecA intein inh -1, Rv3671c protease -8, Mtb FBA confirm active and GDH-TPI counter-2 active.
COc1ccccc1C1/C(=C(/O)c2ccc(C)cc2)C(=O)C(=O)N1CC(C)O (configuration not stated) was read as FBA Mtb inh -1, Mtb UGM inh 2, Mtb bLac sens 9, GDH-TPI counter-1 8, RecA intein inh -2 and Rv3671c protease -20.
O=c1c2ccccc2ncn1-c1ccc([N+](=O)[O-])cc1[N+](=O)[O-] was read as FBA Mtb inh 0, Mtb UGM inh 4, Mtb bLac sens 4, GDH-TPI counter-1 -2, RecA intein inh -2 and Rv3671c protease -1.
CCOC(=O)COc1c(-c2ccc(OC)cc2)oc2ccccc2c1=O was read as FBA Mtb inh 68*, Mtb UGM inh 0, Mtb bLac sens 99, GDH-TPI counter-1 43*, RecA intein inh 5, Rv3671c protease 6, Mtb FBA confirm active and GDH-TPI counter-2 active.
Screening C=CCOc1ccc2c3c(c(=O)oc2c1)CCCC3 returned FBA Mtb inh 74*, GDH-TPI counter-1 5, Mtb FBA confirm active and GDH-TPI counter-2 active.
Screening COc1ccc(NC(=O)c2ccco2)cn1 returned FBA Mtb inh -1, Mtb UGM inh 3, Mtb bLac sens -5, GDH-TPI counter-1 -3, RecA intein inh -1 and Rv3671c protease 9.
